# Key:
# Assay in all cases: DAPPL (digital affinity profiling via proximity ligation, sequencing); 10 mM Tris-HCl pH 7.5, 50 mM NaCl, 1 mM DTT, 4% glycerol, room temperature, 30 min; GST-TFs on glutathione beads, 16-mer random dsDNA library, 0.1% formaldehyde crosslink after washing; high values mean tight binding
# FEV = target: T1, FEV (Homo sapiens, UniProt Q99581 1-238); settings: protein: recombinant; tags: N-terminal GST; dsDNA, one strand shown
# T1 sequence: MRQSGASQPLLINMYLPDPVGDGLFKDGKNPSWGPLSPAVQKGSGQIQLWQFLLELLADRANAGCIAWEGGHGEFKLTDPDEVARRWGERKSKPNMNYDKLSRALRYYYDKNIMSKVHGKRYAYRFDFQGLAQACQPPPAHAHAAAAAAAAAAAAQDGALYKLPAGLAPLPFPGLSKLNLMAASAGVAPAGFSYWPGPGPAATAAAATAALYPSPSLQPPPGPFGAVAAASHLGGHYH
# Outline: (§1)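 Pools of DNA-barcoded human transcription factors, expressed in yeast as GST fusions on glutathione beads and combined with a tag-only sample, were incubated with 200 nmole of a 16-mer random double-stranded DNA library. Incubation took 30 min at room temperature in Tris/NaCl/DTT/glycerol buffer and was followed by washing, 0.1% formaldehyde crosslinking, proximity ligation (BsaI/T4 ligase, 1 h, 37 °C), PCR amplification and sequencing on an Illumina NextSeq500. Binding signal is the ratio of a hexamer's read frequency for a factor to its frequency for the tag-only sample.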
# ETV5 = ETV5 (Homo sapiens, UniProt P41161 1-510); settings: protein: recombinant; tags: N-terminal GST; dsDNA, one strand shown
# Chain of ETV5 (P41161 whole entry): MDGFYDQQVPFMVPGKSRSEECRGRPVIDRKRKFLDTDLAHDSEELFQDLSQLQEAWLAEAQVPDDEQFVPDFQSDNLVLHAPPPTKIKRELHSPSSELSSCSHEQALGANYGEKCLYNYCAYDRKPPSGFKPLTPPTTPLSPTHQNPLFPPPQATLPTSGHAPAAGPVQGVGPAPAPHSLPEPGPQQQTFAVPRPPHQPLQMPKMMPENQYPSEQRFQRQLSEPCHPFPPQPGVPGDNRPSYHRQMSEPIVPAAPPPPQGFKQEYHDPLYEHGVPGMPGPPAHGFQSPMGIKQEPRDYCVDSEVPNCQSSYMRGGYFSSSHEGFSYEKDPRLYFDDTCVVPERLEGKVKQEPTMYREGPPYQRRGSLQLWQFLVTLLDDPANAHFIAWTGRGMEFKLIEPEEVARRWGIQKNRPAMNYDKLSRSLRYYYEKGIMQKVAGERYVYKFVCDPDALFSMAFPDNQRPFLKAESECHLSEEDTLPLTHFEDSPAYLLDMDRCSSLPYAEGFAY
# Outline: as §1
# HSF1 = HSF1 (Homo sapiens, UniProt Q00613 1-529); settings: protein: recombinant; tags: N-terminal GST; chain copies: 3; dsDNA, one strand shown
# Chain of HSF1 (Q00613 whole entry): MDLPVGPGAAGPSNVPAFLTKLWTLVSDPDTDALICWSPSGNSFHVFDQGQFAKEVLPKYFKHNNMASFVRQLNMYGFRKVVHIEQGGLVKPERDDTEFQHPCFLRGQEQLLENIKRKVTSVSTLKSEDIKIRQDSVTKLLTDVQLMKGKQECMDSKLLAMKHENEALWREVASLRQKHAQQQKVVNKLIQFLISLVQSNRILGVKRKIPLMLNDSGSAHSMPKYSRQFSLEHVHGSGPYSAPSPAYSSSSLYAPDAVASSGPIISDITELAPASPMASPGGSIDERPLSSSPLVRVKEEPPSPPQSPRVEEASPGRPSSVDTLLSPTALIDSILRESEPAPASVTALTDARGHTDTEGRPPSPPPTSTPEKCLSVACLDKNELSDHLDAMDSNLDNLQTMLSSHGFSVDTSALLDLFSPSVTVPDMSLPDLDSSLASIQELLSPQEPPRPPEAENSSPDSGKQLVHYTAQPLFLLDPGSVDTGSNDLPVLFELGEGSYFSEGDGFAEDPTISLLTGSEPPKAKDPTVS
# Outline: as §1
# SPIC = target: T2, SPIC (Homo sapiens, UniProt Q8N5J4 1-248); settings: protein: recombinant; tags: N-terminal GST; dsDNA, one strand shown
# T2 sequence: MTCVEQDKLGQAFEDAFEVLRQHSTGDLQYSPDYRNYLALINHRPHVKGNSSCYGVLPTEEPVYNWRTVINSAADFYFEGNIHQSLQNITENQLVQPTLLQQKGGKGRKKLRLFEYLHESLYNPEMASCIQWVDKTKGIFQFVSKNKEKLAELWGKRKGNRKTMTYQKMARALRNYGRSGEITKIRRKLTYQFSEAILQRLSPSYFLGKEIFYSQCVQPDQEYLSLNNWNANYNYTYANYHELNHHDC
# Outline: as §1
# ELF4 = ELF4 (Homo sapiens, UniProt Q99607 1-663); settings: protein: recombinant; tags: N-terminal GST; dsDNA, one strand shown
# Chain of ELF4 (Q99607 whole entry): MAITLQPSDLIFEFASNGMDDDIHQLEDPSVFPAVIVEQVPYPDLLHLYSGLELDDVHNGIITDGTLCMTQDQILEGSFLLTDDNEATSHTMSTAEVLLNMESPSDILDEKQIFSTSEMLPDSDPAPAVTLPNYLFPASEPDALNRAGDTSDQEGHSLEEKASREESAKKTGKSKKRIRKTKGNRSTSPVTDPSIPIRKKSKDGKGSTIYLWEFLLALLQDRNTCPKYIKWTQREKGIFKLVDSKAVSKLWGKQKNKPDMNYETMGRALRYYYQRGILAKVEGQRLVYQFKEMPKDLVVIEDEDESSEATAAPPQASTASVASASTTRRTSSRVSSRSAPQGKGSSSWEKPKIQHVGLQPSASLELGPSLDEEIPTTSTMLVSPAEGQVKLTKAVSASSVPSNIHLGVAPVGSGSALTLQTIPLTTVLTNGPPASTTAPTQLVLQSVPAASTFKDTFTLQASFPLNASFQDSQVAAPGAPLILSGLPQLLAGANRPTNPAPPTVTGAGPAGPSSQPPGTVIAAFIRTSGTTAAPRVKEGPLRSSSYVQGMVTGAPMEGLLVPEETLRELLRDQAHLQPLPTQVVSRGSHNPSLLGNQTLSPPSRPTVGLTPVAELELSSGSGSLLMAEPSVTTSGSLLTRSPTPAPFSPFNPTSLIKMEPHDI
# Outline: as §1
# ELK4 = target: T3, ELK4 (Homo sapiens, UniProt P28324-2 1-405); settings: protein: recombinant; tags: N-terminal GST; dsDNA, one strand shown
# T3 sequence: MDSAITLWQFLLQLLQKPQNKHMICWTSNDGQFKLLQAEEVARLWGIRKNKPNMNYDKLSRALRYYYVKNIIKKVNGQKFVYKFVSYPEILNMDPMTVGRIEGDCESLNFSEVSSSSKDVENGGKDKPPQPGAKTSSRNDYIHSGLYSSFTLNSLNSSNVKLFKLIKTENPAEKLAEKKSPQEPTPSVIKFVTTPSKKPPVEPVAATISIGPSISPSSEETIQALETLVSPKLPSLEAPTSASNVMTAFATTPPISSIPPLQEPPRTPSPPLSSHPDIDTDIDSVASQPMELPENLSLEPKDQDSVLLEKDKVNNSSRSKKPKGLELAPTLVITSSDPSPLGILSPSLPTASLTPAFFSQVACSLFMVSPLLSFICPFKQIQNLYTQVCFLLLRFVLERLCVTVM
# Outline: as §1
# ETV2 = target: T4, ETV2 (Homo sapiens, UniProt O00321 1-342); settings: protein: recombinant; tags: N-terminal GST; dsDNA, one strand shown
# T4 sequence: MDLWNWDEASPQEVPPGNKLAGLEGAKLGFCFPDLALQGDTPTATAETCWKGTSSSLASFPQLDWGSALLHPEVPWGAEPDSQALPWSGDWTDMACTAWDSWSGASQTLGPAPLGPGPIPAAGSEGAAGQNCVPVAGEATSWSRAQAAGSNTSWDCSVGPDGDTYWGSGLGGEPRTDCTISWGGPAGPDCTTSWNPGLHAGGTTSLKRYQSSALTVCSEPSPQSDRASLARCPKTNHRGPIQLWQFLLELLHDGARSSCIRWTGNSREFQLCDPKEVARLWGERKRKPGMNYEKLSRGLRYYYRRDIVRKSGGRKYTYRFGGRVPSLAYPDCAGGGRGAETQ
# Outline: as §1
# ELF3 = target: T5, ELF3 (Homo sapiens, UniProt P78545 1-371); settings: protein: recombinant; tags: N-terminal GST; dsDNA, one strand shown
# T5 sequence: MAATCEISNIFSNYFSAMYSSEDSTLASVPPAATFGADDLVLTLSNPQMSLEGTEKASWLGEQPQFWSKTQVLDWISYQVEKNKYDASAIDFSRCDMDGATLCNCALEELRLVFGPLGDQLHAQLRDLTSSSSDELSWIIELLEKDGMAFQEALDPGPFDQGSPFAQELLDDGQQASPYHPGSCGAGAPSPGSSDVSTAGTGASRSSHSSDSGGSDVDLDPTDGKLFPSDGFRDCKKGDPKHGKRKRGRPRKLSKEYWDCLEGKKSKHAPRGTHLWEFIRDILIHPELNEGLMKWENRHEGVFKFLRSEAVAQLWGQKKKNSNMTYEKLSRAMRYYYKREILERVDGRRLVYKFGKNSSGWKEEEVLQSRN
# Outline: as §1
# CRX = CRX (Homo sapiens, UniProt O43186 1-299); settings: protein: recombinant; tags: N-terminal GST; dsDNA, one strand shown
# Chain of CRX (O43186 whole entry): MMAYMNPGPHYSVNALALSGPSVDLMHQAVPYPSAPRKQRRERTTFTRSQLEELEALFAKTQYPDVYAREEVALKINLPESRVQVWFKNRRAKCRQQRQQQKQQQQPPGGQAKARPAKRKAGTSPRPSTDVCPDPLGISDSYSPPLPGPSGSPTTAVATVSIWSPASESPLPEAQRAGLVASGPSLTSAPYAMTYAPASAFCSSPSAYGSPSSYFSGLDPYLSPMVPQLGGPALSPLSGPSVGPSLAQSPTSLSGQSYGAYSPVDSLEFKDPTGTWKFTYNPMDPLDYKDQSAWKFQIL
# Outline: as §1
# ETV1 = ETV1 (Homo sapiens, UniProt P50549 1-477); settings: protein: recombinant; tags: N-terminal GST; dsDNA, one strand shown
# Chain of ETV1 (P50549 whole entry): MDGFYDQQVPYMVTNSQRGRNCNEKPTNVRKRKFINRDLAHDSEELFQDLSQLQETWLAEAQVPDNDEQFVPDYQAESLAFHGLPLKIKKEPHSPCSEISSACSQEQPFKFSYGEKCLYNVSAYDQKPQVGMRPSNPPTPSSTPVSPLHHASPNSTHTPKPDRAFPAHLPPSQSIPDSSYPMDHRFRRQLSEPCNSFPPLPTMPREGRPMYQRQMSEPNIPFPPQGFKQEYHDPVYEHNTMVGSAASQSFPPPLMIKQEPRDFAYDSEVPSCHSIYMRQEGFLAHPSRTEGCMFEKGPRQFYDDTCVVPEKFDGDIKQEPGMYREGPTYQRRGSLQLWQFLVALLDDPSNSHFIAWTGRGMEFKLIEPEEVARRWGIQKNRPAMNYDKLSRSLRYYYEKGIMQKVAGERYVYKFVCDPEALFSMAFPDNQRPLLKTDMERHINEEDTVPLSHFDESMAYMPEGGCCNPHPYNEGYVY
# Outline: as §1
# ERF = target: T6, ERF (Homo sapiens, UniProt P50548 1-548); settings: protein: recombinant; tags: N-terminal GST; dsDNA, one strand shown
# T6 sequence: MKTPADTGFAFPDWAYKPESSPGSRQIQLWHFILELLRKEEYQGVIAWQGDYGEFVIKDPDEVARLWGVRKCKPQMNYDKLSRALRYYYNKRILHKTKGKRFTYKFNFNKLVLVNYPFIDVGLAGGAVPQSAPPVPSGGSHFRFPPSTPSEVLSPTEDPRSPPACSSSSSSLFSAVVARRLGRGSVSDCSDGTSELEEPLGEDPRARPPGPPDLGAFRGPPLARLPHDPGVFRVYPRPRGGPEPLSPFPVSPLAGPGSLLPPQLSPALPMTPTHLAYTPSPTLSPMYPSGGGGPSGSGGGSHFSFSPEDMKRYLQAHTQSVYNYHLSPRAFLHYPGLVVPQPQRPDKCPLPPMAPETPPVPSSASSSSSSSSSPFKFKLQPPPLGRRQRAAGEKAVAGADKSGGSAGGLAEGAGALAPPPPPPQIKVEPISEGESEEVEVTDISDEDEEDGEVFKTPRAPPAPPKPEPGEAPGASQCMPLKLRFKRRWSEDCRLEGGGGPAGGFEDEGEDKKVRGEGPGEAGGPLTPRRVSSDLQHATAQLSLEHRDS
# Outline: as §1
# ETV3L = target: T7, ETV3L (Homo sapiens, UniProt Q6ZN32 1-361); settings: protein: recombinant; tags: N-terminal GST; dsDNA, one strand shown
# T7 sequence: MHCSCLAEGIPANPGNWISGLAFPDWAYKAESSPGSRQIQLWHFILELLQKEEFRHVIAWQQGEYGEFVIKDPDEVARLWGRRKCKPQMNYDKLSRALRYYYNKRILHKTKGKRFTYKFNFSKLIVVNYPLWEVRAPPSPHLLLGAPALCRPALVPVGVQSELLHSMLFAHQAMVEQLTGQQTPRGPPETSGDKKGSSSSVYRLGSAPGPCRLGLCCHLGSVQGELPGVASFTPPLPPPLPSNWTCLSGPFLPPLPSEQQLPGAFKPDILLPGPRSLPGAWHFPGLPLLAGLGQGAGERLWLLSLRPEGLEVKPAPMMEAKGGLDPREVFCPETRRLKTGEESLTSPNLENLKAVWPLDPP
# Outline: as §1
# ETS2 = target: T8, ETS2 (Homo sapiens, UniProt P15036 1-469); settings: protein: recombinant; tags: N-terminal GST; dsDNA, one strand shown
# T8 sequence: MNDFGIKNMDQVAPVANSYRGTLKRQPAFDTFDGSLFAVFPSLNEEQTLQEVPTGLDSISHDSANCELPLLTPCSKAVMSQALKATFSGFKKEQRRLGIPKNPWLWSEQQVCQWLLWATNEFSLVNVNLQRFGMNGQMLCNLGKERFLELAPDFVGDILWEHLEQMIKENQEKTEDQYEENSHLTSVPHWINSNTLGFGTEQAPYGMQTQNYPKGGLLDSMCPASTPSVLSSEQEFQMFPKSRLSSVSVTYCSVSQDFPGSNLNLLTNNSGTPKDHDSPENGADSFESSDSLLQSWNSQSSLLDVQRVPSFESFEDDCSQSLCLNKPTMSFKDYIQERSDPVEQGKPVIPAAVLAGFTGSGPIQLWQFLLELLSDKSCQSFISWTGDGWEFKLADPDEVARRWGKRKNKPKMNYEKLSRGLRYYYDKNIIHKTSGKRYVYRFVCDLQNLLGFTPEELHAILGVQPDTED
# Outline: as §1
# SPDEF = target: T9, SPDEF (Homo sapiens, UniProt O95238 1-335); settings: protein: recombinant; tags: N-terminal GST; dsDNA, one strand shown
# T9 sequence: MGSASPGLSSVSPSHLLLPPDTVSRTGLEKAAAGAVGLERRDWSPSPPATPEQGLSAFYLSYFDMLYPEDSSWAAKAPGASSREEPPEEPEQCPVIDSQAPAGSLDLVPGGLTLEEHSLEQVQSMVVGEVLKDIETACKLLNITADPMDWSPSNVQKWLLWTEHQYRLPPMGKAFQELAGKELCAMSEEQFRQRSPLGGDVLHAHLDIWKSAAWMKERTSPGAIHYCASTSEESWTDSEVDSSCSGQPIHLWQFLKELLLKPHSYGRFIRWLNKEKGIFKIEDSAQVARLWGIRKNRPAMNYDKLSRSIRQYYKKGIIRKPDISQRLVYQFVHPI
# Outline: as §1
# ETV7 = target: T10, ETV7 (Homo sapiens, UniProt Q9Y603 1-341); settings: protein: recombinant; tags: N-terminal GST; dsDNA, one strand shown
# T10 sequence: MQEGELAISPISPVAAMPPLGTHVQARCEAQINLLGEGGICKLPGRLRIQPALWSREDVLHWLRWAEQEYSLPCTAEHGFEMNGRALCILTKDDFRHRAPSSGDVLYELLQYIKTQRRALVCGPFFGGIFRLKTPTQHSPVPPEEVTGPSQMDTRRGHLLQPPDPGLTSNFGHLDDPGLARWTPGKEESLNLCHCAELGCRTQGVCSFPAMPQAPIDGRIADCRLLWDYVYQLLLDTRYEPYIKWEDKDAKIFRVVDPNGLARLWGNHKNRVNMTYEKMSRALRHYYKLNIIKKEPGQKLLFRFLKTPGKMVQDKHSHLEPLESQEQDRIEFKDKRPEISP
# Outline: as §1
# ELF5 = target: T11, ELF5 (Homo sapiens, UniProt Q9UKW6-2 1-255); settings: protein: recombinant; tags: N-terminal GST; dsDNA, one strand shown
# T11 sequence: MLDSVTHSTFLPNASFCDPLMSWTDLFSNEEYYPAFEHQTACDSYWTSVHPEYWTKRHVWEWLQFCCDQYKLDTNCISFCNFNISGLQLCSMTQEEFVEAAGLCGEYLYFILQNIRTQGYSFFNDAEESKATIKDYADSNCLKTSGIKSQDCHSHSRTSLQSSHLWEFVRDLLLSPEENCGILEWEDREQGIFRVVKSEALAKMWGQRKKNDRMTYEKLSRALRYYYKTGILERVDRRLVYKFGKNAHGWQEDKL
# Outline: as §1
# ETV3 = target: T12, ETV3 (Homo sapiens, UniProt P41162-2 1-143); settings: protein: recombinant; tags: N-terminal GST; dsDNA, one strand shown
# T12 sequence: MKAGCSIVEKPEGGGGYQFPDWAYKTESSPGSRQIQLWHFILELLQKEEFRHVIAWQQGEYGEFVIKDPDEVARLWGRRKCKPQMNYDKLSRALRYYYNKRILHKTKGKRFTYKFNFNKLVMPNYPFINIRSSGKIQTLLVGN
# Outline: as §1
# ETV6 = ETV6 (Homo sapiens, UniProt P41212 1-452); settings: protein: recombinant; tags: N-terminal GST; dsDNA, one strand shown
# Chain of ETV6 (P41212 whole entry): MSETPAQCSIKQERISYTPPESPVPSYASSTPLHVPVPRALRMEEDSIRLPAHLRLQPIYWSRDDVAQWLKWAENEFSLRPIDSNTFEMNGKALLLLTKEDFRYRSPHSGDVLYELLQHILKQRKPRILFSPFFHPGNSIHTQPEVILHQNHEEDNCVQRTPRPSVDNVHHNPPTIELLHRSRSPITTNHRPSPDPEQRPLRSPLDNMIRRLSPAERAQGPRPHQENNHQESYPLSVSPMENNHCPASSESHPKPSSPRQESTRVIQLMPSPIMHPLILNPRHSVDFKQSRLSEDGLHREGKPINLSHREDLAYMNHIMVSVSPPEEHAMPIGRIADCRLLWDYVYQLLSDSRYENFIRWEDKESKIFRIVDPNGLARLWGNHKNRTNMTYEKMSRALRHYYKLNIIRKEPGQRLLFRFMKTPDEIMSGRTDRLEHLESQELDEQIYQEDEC
# Outline: as §1
sequence,measurement,setting,value
CTGGAT,binding signal,FEV,"1.38 fold enrichment (6-mer frequency, TF over GST control)"
same,binding signal,ETV5,"1.4 fold enrichment (6-mer frequency, TF over GST control)"
same,binding signal,HSF1,"2.19 fold enrichment (6-mer frequency, TF over GST control)"
same,binding signal,SPIC,"1.34 fold enrichment (6-mer frequency, TF over GST control)"
same,binding signal,ELF4,"1.35 fold enrichment (6-mer frequency, TF over GST control)"
same,binding signal,ELK4,"1.35 fold enrichment (6-mer frequency, TF over GST control)"
same,binding signal,ETV2,"1.41 fold enrichment (6-mer frequency, TF over GST control)"
same,binding signal,ELF3,"1.41 fold enrichment (6-mer frequency, TF over GST control)"
same,binding signal,CRX,"2.05 fold enrichment (6-mer frequency, TF over GST control)"
same,binding signal,ETV1,"1.47 fold enrichment (6-mer frequency, TF over GST control)"
same,binding signal,ERF,"1.43 fold enrichment (6-mer frequency, TF over GST control)"
same,binding signal,ETV3L,"1.5 fold enrichment (6-mer frequency, TF over GST control)"
same,binding signal,ETS2,"1.4 fold enrichment (6-mer frequency, TF over GST control)"
same,binding signal,SPDEF,"1.42 fold enrichment (6-mer frequency, TF over GST control)"
same,binding signal,ETV7,"1.22 fold enrichment (6-mer frequency, TF over GST control)"
same,binding signal,ELF5,"1.3 fold enrichment (6-mer frequency, TF over GST control)"
same,binding signal,ETV3,"1.37 fold enrichment (6-mer frequency, TF over GST control)"
same,binding signal,ETV6,"1.21 fold enrichment (6-mer frequency, TF over GST control)"
